Here are results for 36 compounds from PubChem BioAssay.

Structures are written as SMILES.

The assay deals with Torsin-1A (Homo sapiens) (UniProt O14656). Put plainly: torsin A mutant lysate binding on microarrays – cell lysate, small-molecule microarray, COS7 lysate, 635/667 nm fluorescence, primary screen (AID 1150).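 Also: score pools 667 nm emission and signal to noise measuring lysate protein binding.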 The following applies: COS7 hTOR1A mutant lysate, 635 nm fluorescence, higher = more signal.
Sequence of Torsin-1A (Homo sapiens) (O14656 whole entry, looked up): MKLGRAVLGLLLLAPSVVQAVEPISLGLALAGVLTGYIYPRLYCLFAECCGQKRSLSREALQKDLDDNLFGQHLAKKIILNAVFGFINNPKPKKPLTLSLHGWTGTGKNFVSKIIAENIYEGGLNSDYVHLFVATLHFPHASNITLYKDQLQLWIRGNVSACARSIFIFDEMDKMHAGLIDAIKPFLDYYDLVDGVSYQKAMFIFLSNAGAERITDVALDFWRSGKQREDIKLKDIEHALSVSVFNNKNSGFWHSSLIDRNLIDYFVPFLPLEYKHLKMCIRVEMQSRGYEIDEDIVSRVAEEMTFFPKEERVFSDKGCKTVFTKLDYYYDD
In the case of `C=C(C)C1C(=C)CN([C@H](CO)c2ccccc2)C1=O` (stereo partly specified), the composite z-score was -0.821.
Under `COc1ccc(C(O)C2C=CC3C(=O)N(c4ccccc4)C(=O)C3N2Nc2ccccc2F)cc1OCc1ccccc1` (stereo unspecified) stands 0.671; under `COCCCNC(=O)[C@@]1(Cc2ccccc2)N=C(c2ccc(OCCCO)cc2)O[C@H]1c1ccccc1`, 1.16.
In the case of `CC(C)C(CO)N1C(=O)[C@@H]2[C@H]3C(=O)OCC=C[C@H]3OC23C=CCN(C(C)C)C(=O)[C@@H]13` (stereo partly specified) it was -0.374; in that of `[N-]=[N+]=Nc1ccccc1[C@H]1OC(c2ccc(OCCCO)cc2)=N[C@@]1(Cc1ccccc1)C(=O)O`, 0.306; in that of `Cc1ccc(S[C@]2(C(=O)NC(C)C)CC(=O)N(Cc3ccccc3Cl)[C@@H]2c2ccc(CO)cc2I)cc1`, -1.25.
In the case of `CN(C)CCCCCCNC(=O)[C@@H]1C[C@@H]2C(=O)N[C@@H](CCCCN)C(=O)N2[C@@H]1c1cccc(OCCO)c1` it was 3.11.
`CC(C)(C)OC(=O)CC[C@]12N=C(c3ccc(OCCCO)cc3)O[C@H]1c1ccccc1N(CCS(=O)(=O)c1ccccc1)C2=O`: the composite z-score was found to be 0.811.
Under `COCCn1c(C(=O)N2CCCC2)cc2c1C[C@H]1CN(C(=O)c3ccccc3)[C@@](Cc3ccc(F)cc3)(C(=O)OC)[C@@H]21` stands 2.2.
In the case of `CC1CC/C=C\[C@H]2OC34C=CCN(C(C)(C)C)C(=O)[C@H]3N(CCCCCCO)C(=O)[C@@H]4C2C(=O)O1` (stereo partly specified) it was -0.433; in that of `COCCOC(=O)N1C(=O)[C@@]2(c3cc(C#Cc4ccc(OC)cc4)ccc31)[C@H](C(N)=O)[C@H]1C(=O)O[C@H](c3ccccc3)[C@H](c3ccccc3)N1[C@@H]2c1ccccc1OCCO`, 1.81.
Take `O=C1OCCC/C=C\[C@H]2OC34C=CCN(c5ccc6ccccc6c5)C(=O)[C@H]3N(CCCCCCO)C(=O)[C@@H]4C12` (stereo partly specified): the composite z-score is -1.2.
Under `COc1ccc([C@H]2C[C@H]3C(Br)=C[C@@H]2C(=O)[C@]32CO2)cc1` stands -0.12; under `COCCOC(=O)N1C(=O)[C@@]2(c3cc(C#CCCO)ccc31)[C@H](c1ccc(OCCO)cc1)N1[C@H](c3ccccc3)[C@H](c3ccccc3)OC(=O)[C@H]1[C@@H]2C(=O)N1CCN(c2ncccn2)CC1`, 0.28.
In the case of `Cc1ccc(C(C)CC(O)C2C=CC3C(=O)N(C)C(=O)C3N2NC(=O)OC(C)(C)C)o1` (stereo unspecified) it was 1.05.
Under `C=CC[C@@]1(C(=O)N(C)C)N=C(c2ccc(OCCCO)cc2)O[C@@H]1c1ccccc1N=[N+]=[N-]` stands 1.03.
The compound `COCCOC(=O)N1C(=O)[C@@]2(c3cc(C#CCCO)ccc31)[C@H](C(=O)Nc1nc3ccccc3s1)[C@H]1C(=O)O[C@H](c3ccccc3)[C@H](c3ccccc3)N1[C@@H]2c1ccc(OCCO)cc1` displayed a composite z-score of 1.42.
Under `O=C(c1ccccc1)N1Cc2ccccc2[C@@H]2OC(c3ccc(OCCCO)cc3)=N[C@]2(Cc2ccccc2)C1=O` stands 0.423.
In the case of `NCCCCCNC(=O)[C@@H]1C[C@@H]2C(=O)N[C@@H](Cc3ccccc3)C(=O)N2[C@@H]1c1cccc(OCCO)c1` it was 0.373; in that of `COc1ccc([C@H]2OC[C@@H]3CC4(CC=CC4)C(=O)N32)cc1`, -0.436.
In the case of `CN1C(=O)C2C=CC(C(O)Cc3ccccc3)N(Nc3ccccc3)C2C1=O` (stereo unspecified) it was 0.444.
The compound `[N-]=[N+]=NCc1ccccc1[C@@H]1OC(c2ccc(OCCCO)cc2)=N[C@]1(Cc1ccccc1N=[N+]=[N-])C(=O)N1CCOCC1` gave a composite z-score of 0.898.
In the case of `COc1ccc(CCNC(=O)[C@@]2(Sc3ccc(C)cc3)CC(=O)N(C3CCCCC3)[C@@H]2c2ccc(CO)cc2I)cc1` it was 0.789; in that of `[N-]=[N+]=NCc1ccccc1[C@@H]1OC(c2ccc(OCCCO)cc2)=N[C@]1(CCS(=O)(=O)c1ccccc1)C(=O)NCc1ccccc1`, 0.467; in that of `O=C1OCC=C[C@H]2OC34C=CCN(CCN5CCOCC5)C(=O)[C@H]3N(CCCO)C(=O)[C@@H]4[C@@H]12` (stereo partly specified), 0.156.
As to `CCc1oc(CC[C@@H](CO)NC(=O)NCCn2cc(C3(O)CCCCC3)nn2)c(C(=O)OC)c1C(=O)OC`, the composite z-score was determined as 1.11.
In the case of `COC(=O)[C@@]1(Cc2ccc(F)cc2)[C@H]2c3cc(C(=O)N(C)C)n(Cc4nc5ccccc5[nH]4)c3C[C@H]2CN1C(=O)c1ccccc1` it was 0.484; in that of `COc1ccc(CCN2C(=O)[C@@]3(c4ccc([N+](=O)[O-])cc4)CC(=O)N(C4CCCCC4)[C@@H]3c3ccc(CO)cc32)cc1`, 0.128.
Under `O=C(O)[C@@]1(CCS(=O)(=O)c2ccccc2)COC(c2ccc(OCCCO)cc2)=N1` stands 0.333.
In the case of `CC(C)C[C@@H]1NC(=O)[C@H]2C[C@@H](C(=O)NCCCCCCN)[C@@H](c3ccc(O)cc3)N2C1=O` it was 0.339; in that of `CCCC[C@H]1OB(O)C[C@H]2C1=C(COc1ccccc1)C[C@H]1C(=O)N(C)C(=O)[C@H]12`, 0.138.
On to `O=C1O[C@H](c2ccccc2)[C@H](c2ccccc2)N2[C@H]1[C@@H](C(=O)N1CCN(c3ncccn3)CC1)[C@]1(C(=O)Nc3ccc(C#CC4=CCCCC4)cc31)[C@H]2c1ccc(O)cc1`, for which the composite z-score stood at 0.839.
In the case of `C#CCN(CC=C(C)C)[C@H](CO)c1ccccc1` it was 1.08; in that of `Cc1ccc(S[C@]2(C(=O)NCCN3CCOCC3)CC(=O)N(Cc3ccccc3Cl)[C@@H]2c2ccc(CO)cc2)cc1`, 0.269; in that of `O=C1NC(=O)C2C1C=CC(C(O)Cc1ccccc1)N2Nc1ccc(Cl)cc1Cl` (stereo unspecified), 1.12.
In the case of `C=CCOC(=O)[C@@H]1[C@H]2C(=O)O[C@H](c3ccccc3)[C@H](c3ccccc3)N2[C@H](c2ccc(OCCOC(=O)[C@@H]3C[C@@H]4C(=O)N5CCC[C@H]5C(=O)N4[C@@H]3c3ccc(O)cc3)cc2)[C@@]12C(=O)Nc1ccc(I)cc12` it was 0.878.
